TDP1 inh = qHTS Assay for Inhibitors of Tyrosyl-DNA Phosphodiesterase (TDP1); Tyrosyl-DNA phosphodiesterase 1 (Homo sapiens), Q9NUW8; recombinant TDP1, AlphaScreen DNA substrate cleavage; Potency, µM (doses to about 130 µM), for inactives: top-dose activity change, negative = inhibition, actives largely listed as inhibitors; 350,000 tested, 0.28% active; AID 485290, 2010; further: potency means the concentration at half of the fitted maximal effect; nearly all actives have a fitted effect of over 40% in size
Target sequence (Q9NUW8 whole entry, looked up): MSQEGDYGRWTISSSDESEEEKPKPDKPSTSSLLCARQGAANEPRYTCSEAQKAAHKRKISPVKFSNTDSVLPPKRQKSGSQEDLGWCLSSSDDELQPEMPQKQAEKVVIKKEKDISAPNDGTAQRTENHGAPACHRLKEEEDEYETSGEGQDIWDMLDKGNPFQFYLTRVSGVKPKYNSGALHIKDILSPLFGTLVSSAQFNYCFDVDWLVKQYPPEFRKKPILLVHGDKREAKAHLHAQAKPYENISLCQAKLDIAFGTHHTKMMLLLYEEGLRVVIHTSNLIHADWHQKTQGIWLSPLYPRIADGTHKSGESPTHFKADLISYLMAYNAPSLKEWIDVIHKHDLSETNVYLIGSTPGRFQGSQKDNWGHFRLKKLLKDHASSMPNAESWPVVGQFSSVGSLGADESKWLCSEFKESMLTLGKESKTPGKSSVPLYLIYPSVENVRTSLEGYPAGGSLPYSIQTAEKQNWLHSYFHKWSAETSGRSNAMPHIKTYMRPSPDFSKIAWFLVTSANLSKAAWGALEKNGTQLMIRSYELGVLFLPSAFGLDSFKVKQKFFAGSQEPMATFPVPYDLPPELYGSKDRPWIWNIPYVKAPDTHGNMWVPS
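Recombinant human Tdp1 (E. coli-expressed, 1 nM final) preincubated with compounds 15 min at room temperature, then 5'-biotin/3'-phosphotyrosine-FITC DNA substrate (15 nM final) added for 5 min. AlphaScreen beads (10 ug/ml final) added 10 min; cleavage lowers signal.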
IL1B secr inh = qHTS for Inhibitors of Inflammasome Signaling: IL-1-beta AlphaLISA Primary Screen; THP-1 LPS/ATP IL-1B secretion, AlphaLISA, 16 h; hits give low values; activity change, % at 57.5 µM; 360,000 tested, 4.7% active; in the data active means activity change below about -50%; inconclusive means mostly about -30% to -49%
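THP-1 cells pretreated 1 hr with compounds (up to 57.5 uM final), then stimulated with LPS (250 ng/mL final) plus ATP (1.25 mM final); secreted IL-1B measured by AlphaLISA after 16 hr, decreased signal indicating inhibition.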
DT40 TDP1 CPT = qHTS for Inhibitors of human tyrosyl-DNA phosphodiesterase 1 (TDP1): qHTS in cells in presence of CPT; chicken DT40 Tdp1-/-;hTDP1 cells + 20 nM CPT, ATP luminescence, 48 h; Potency, µM (titrated, usually from 46.2 µM), inactives show top-dose activity change, negative = growth inhibition, most hits filed as inhibitors; 420,000 tested, 12% active; AID 686979, 2013; further: potency means the concentration at half of the fitted maximal effect; nearly all actives have a fitted effect of over 55% in size
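Cell growth measured by CellTiter-Glo luminescence after a minimum 48 h, 37 C compound exposure with 20 nM CPT in Tdp1-knockout DT40 cells stably expressing hTDP1, seeded 400/well; qHTS titration format.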
TDP1 cell noCPT = qHTS for Inhibitors of human tyrosyl-DNA phosphodiesterase 1 (TDP1): qHTS in cells in absence of CPT. DT40 Tdp1-/- hTDP1 cells, no CPT, ATP luminescence, 48 h. Potency, µM (highest dose often 46.2 µM), without a hit: top-dose activity change, negative = growth inhibition, actives largely listed as inhibitors. 420,000 tested, 15% active. AID 686978, 2013; further: potency means the concentration at half of the fitted maximal effect; nearly all actives have a fitted effect of over 55% in size
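No-CPT arm: Tdp1-/-;hTDP1 DT40 cells (400/well) plus compounds, incubated ≥48 hr at 37 °C. Readout CellTiter-Glo luminescence.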
Giardia kill = Small Molecules that selectively kill Giardia lamblia: qHTS; AID 540267, 2011; 340,000 tested, 0.15% active; Giardia lamblia trophozoite viability; activity change, % at 7.66 µM, hits read low; in the data active means activity change below about -80%; inconclusive means between about -30% and that limit;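 further: parasites exposed to compound for two days anaerobically before the ATP read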
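Giardia lamblia trophozoites (100 cells/well) were incubated with compounds for 48 h at 37 deg C under anaerobic conditions. Viability was read as ATP content by one-step luminescence after 15-30 min at room temperature.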
ELG1 repair inh = qHTS screen for small molecules that inhibit ELG1-dependent DNA repair in human embryonic kidney (HEK293T) cells expressing luciferase-tagged ELG1; 330,000 tested, 2.3% active; Potency, µM (titrated, usually from 46.1 µM), without a hit: at the highest dose activity change, negative = inhibition, actives largely listed as inhibitors; AID 504467, 2011; HEK293T ELG1-luciferase reporter, luminescence, 16 h; DNA damage induced by 5-fluorouridine; further: potency means the concentration at half of the fitted maximal effect; nearly all actives have a fitted effect of over 55% in size
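Quantitative HTS, concentration-response format. 2,000 cells/well co-treated with 5-fluorouridine and compound, 16 hr in 5% CO2 at 37 °C; ONE-Glo luminescence read after 30 min.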
* hit, by the source's call; ? = inconclusive; / = no result given; [ ] = another dose, or the depositor's remark. A selection: hits, their analogues and other compounds. The true share with any hit is near 19%. Unless noted, the call rests on the fitted dose curve; in most records, active means well fitted curve in the direction sought with a large enough effect; inconclusive means small, poorly fitted or top-dose-only effect, or another doubt; inactive means no such curve, though single readings can be large; an effect the other way counts as inactive or inconclusive. On the % scale 0 is the no-effect control and ±100 the full control effect.

SMILES | TDP1 inh | IL1B secr inh | DT40 TDP1 CPT | TDP1 cell noCPT | Giardia kill | ELG1 repair inh
Clc1ccc(N/N=C/c2cccnc2)cc1 | 7.9% | -62.4* | 18.4µM* | 16.4µM* | 31.6 | ?
Cn1c(N)c(C(=O)COC(=O)CC(NC(=O)c2ccccc2Cl)c2ccccc2)c(=O)n(C)c1=O (stereo unspecified) | 2.5% | 28.8 | ? | ? | -15.7 | -16.2%
CN(C(=O)/C=C/c1ccc([N+](=O)[O-])s1)c1ccccc1 | 10.0% | -51.6* | 10.3µM* | 5.17µM* | ? | ?
CC(C)(C)c1cccc(C2(O)C(=O)c3ccccc3C2=O)c1O | 0.0% | -24.7 | ? | 9.2µM* | 8.8 | -21.8%
COc1ccc(/C=C/C(=O)N2CCCc3ccccc32)cc1 | 0.0% | -4.5 | 25.9µM* | 23.1µM* | ? | ?
COc1ccc(S(=O)(=O)Nc2ccc(Cc3ccncc3)cc2)cc1C | 4.5% | ? | 13µM* | ? | 19.2 | ?
CC(C)Cc1cc(C(=O)NCc2ccc(Cl)cc2)no1 | -5.5% | / | -12.6% | -6.8% | / | /
O=C(CSc1cccc[n+]1[O-])N1CCCCCC1 | 2.5% | -9.6 | -7.0% | 0.5% | -6.5 | 1.5%
COC(=O)c1ccccc1NC(=O)CCCn1nc([N+](=O)[O-])c(Br)c1C | -5.3% | 20.5 | 14.6µM* | -20.4% | 4.4 | 9.2%
CCNC(=O)C1(C)CCCN(C(=O)c2cc(C)n(C(C)(C)C)n2)C1 (stereo unspecified) | / | 22.5 | 7.31µM* | -25.0% | / | /
O=[N+]([O-])c1cccnc1N1CCN(Cc2ccc3c(c2)OCO3)CC1 | / | -15.8 | ? | -28.1% | -9.3 | 0.2%
Cc1cc(C)n2c(NC3CCCC3)c(-c3ccc(F)cc3)nc2n1 | / | 20.0 | ? | 18.4µM* | / | /
N#Cc1ccc(Cl)cc1NC(=O)CN1C(=O)C(=O)N(CCC2=CCCCC2)C1=O | / | 21.3 | -10.3% | -18.8% | / | /
O=C(CNc1cc(S(=O)(=O)N2CCOCC2)ccc1N1CCCC1)Nc1ccc(Cl)cc1F | / | ? | ? | 13µM* | / | /
CC1(C(=O)NCCc2ccccc2)Cc2c(-c3ccccc3)ccnc2O1 (stereo unspecified) | / | -59.1* | 20.6µM* | ? | / | /
C=CCN1C(=O)c2ccc(C(=O)NCCc3ccc(F)cc3)cc2C1=O | / | 7.4 | 14.2% | 7.4% | 22.3 | /
COc1ccc(C2/C=C\CN(S(=O)(=O)c3ccc(C)cc3)C(Cc3ccccc3)C(=O)N2Cc2ccc(F)cc2)cc1 (stereo unspecified) | 13.2% | / | / | / | -5.8 | /
O=C(/C=C/c1ccc(Cl)cc1Cl)c1nc2ccccc2[nH]1 | 0.0% | -4.7 | 11.6µM* | ? | -27.3 | 6.0%
CC[C@]12c3[nH]c4cc(-c5ccco5)ccc4c3CCN1C(=O)[C@@H](CC(=O)NCCC1=CCCCC1)C[C@@H]2C(=O)N1CCN(C(=O)C2CC2)CC1 | 3.0%[56.1 µM] | -50.2* | ? | ? | -10.6 | 20.6µM*
COc1ccc(CCN2C(=O)N(c3ccccc3)C(=O)C2CC(=O)Nc2ccccc2)cc1 (stereo unspecified) | 1.3% | / | ? | 25.9µM* | / | /
Cn1c(=O)c2c(nc(CN3CCc4ccccc4C3)n2CC(=O)c2ccccc2)n(C)c1=O | / | 10.2 | 18.4µM* | 25.9µM* | -8.2 | /
CCOc1ccc(NC(=O)c2ccccc2SC)cc1 | / | -19.9 | ? | ? | -5.8 | ?
COc1ccccc1NC(=S)N(CCCN1CCOCC1)Cc1cn(C)c2ccccc12 | 10.5% | -7.7 | 14.6µM* | 16.4µM* | -4.5 | -29.9%
Cc1c(-c2nnc(SCC(=O)Nc3ccc(Br)cc3)o2)nnn1-c1ccc(F)cc1 | -0.6% | / | ? | -27.9% | / | /
CC(C)C(=O)Nc1ccc(COc2ccccc2CN(Cc2ccccc2)C(=O)OC(C)(C)C)cc1 | / | -24.1 | 14.6µM* | 14.6µM* | -5.9 | /
SMILES | TDP1 inh | IL1B secr inh | DT40 TDP1 CPT | TDP1 cell noCPT | Giardia kill | ELG1 repair inh
CC(OC(=O)CC1CCCCC1)C(=O)Nc1cccc(C#N)c1 (stereo unspecified) | -3.9% | -4.1 | ? | ? | 5.5 | 5.8%
CC1=NN(C(=O)COc2ccccc2)C(O)(c2ccccc2)C1 (stereo unspecified) | 2.7% | 13.1 | 5.8µM* | ? | -1.3 | 6.6%
C/C(=N\NC(=O)c1ccc(F)cc1)c1ccccn1 | / | -66.0* | 0.92µM* | 1.03µM* | 11.5 | ?
O=C(CSc1nnc(-c2ccccc2)o1)NC1CCS(=O)(=O)C1 (stereo unspecified) | 5.5% | 0.4 | 20.4% | -8.8% | -23.9 | 11.7%
Cc1[nH]n(C)c(=O)c1C(=O)c1c(-c2ccccc2Cl)noc1C | -2.9% | -10.1 | 2.0% | 6.1% | 16.8 | 19.7%
CC/C=C/[C@@H](c1ccccc1)[C@H](C)C(O)CC(=O)SC(C)(C)C (stereo partly specified) | -13.8% | / | / | / | 0.1 | /
CCOc1ccc(N=Cc2ccc3ccccc3c2)cc1 | / | -8.8 | -15.3% | -18.8% | 14.4 | 5.8%
